# Laboratory results published in PubChem BioAssay AID602332 (National Center for Advancing Translational Sciences (NCATS), 2012).
# Values joined by “and” are separate entries in the source; they are usually repeats but may differ in a detail not shown here. Equal values may be shown once. The campaign covered roughly 420,000 compounds. About 75 (0.02%) were called active. Many of the other results were omitted from the sample, so actives are more common in it than they were. Some structures have more than one record in an assay (separate samples or runs), and their calls can disagree. A number with no mark means an inactive call. The call rests on the fitted dose curve; in most records, active means well fitted activation curve with a large enough effect; inconclusive means small, poorly fitted or top-dose-only effect; inactive means no such curve, though single readings can be large or run the other way.
# Assay: qHTS for Inducers of the Endoplasmic Reticulum Stress Response (ERSR) in Human Glioma: qHTS; further: nearly all actives have a fitted effect of over 35% in size; on activation: % of control where 0% means no effect
# Conditions: U87-MG GRP78 promoter luciferase reporter, 16 h; activation: active compounds read high
# Text: Primary protein unfolding takes place for many diseases, including diabetes and hypoxia, , and triggers a reaction in the cells called ER stress response (ERSR). ). ERSR is designed as a repair mechanism, but ultimately leads to cell death via apoptosis if conditions triggering protein unfolding persist (1). The molecular clue to ERSR activation is the enhancement of the expression of key molecular chaperones, including the glucose regulated protein (GRP) 78. GRP78 is the main sensor for protein folding and the main actuator of the ERSR.
# In a collaboration between the Southern Research Institute and the NIH Chemical Genomics Center, a cell based screen was developed that reliably uses GRP78 as a sensor to identify small molecules as inducers of ERSR. In resting conditions, GRP78 binds proteins and acts as a natural repressor. Once unfolded proteins are present in the ER, GRP78 releases some of the repressors and binds to the unfolded proteins. The release of the repressors executes the ERSR program. Using a human glioma cell line in a miniaturized, luminescent format, a high-throughput screen was developed to identify actuators of the ERSR.
# (1) Soboloff, J. and S. A. Berger (2002). "Sustained ER Ca2+ depletion suppresses protein synthesis and induces activation-enhanced cell death in mast cells." J Biol Chem 277(16): 13812-20.
# NIH Chemical Genomics Center [NCGC]
# NIH Molecular Libraries Probe Centers Network [MLPCN]
# Assay Submitter (PI): Maurizio Grimaldi, Southern Research Institute
# Stable transfected human glioma cell line, U87-MG, are dispensed at density 1000 cells/well into Greiner white solid bottom 1536-well assay plates. Compounds are transferred via Kalypsys pin tool equipped with 1536-pin array (10nl slotted pins, V&P Scientific, San Diego, CA). The assay plates will be incubated for 16 hours and developed by adding appropriate quantities of the Promega Bright Glo reagent. The plates will be incubated at room temperature for 10 minutes prior to being transferred into a ViewLux high-throughput CCD imager (PerkinElmer), wherein end-point measurements of luminescence are acquired.
# Potency means the concentration at half of the fitted maximal effect.
SMILES,activation,Potency
Cc1cccc(CNc2ccnc(-c3cccnc3)n2)c1,6.2%,–
CO/N=C(\C(=O)N[C@@H]1C(=O)N2C(C(=O)O)=C(Cn3nnc(C)n3)CS[C@H]12)c1csc(N)n1,-1.86%,–
Cc1cc[n+](C2CCCCC2)cc1,0.895%,–
CO[C@@]12[C@@H](COC(N)=O)C3=C(C(=O)C(C)=C(N)C3=O)N1C[C@@H]1N[C@@H]12,-2.04%,–
O=C1c2c(O)cccc2[C@@H]([C@@H]2O[C@H](CO)[C@@H](O)[C@H](O)[C@H]2O)c2cc(CO)cc(O)c21,-3.93%,–
COc1ccccc1C1CN(Cc2ccccc2O)Cc2ccccc2O1 (stereo not given),-2.43%,–
COC(=O)[C@@H]1CC[C@H](C)[C@@H](c2ccc(C)cc2)N1C(=O)c1ccc(/C=N\OC[C@@H](O)COCc2ccco2)cc1,3.64%,–
C=CCC1CCC(=O)N2CCCC12 (stereo not given),-2.78%,–
COc1ccccc1-c1ccnc(-n2ncc(C(=O)NCCc3ccncc3)c2C)n1,-0.593%,–
CC(C)(C)c1ccc(OC2C=CC(C#Cc3ccccc3)OC2CO)cc1 (stereo not given),-2.6%,–
CN(C)c1ccc(/C=C/C=C/c2ccnc3ccccc23)cc1,-3.58%,–
COc1ccc(COC(=O)N/N=C2/C[C@@H](O)[C@@H](O)[C@@H]3[C@@H]4C(=O)N([C@@H](C)c5ccccc5)C(=O)[C@H]4CC[C@@H]23)cc1,-1.75%,–
CCOc1ccc2nc(N3CCCN(CCCn4cccn4)CC3)nc(C)c2c1,0.4%,–
O=c1cc(-c2ccc(O)c(O)c2)oc2cccc(O)c12,-2.34%,–
CN(Cc1cccc2ncccc12)C(=O)c1cnn(-c2nccc(-c3ccccc3F)n2)c1C1CC1,-10.9%,–
Cc1ccc(/C=C(\C#N)C(=O)Nc2cc(C)ccc2C)cc1,-3.56%,–
O=C1C[C@H]2C=CCc3cccc(c32)CN1Cc1ccccc1,-0.186%,–
Cc1ccc2c(C)nc(N3CCCC(C(=O)NC(C)(C)CO)C3)nc2c1 (stereo not given),-2.4%,–
CN1CC(O)c2cc(N=NC(N)=O)c(O)cc21 (stereo not given),4.72%,–
O=c1c(CN2CCOc3ccc(CN4CCC(Oc5cccnc5)CC4)cc3C2)coc2ccccc12,-1.61%,–
O=C(c1ccncc1)N1CCC2(CCCN(C(c3ccccc3)c3ccccc3)C2)CC1,–,35.5 µM (active)
COc1ccc(C(=O)N2CCC3(CCCN(C(c4ccccc4)c4ccccc4)C3)CC2)cc1,-2.87%,–
O=C(CN1Cc2ccccc2OC(c2ccccc2)C1)N1CCCCC1c1cccnc1 (stereo not given),0.385%,–

SMILES,activation,Potency
O=C(c1cn(CC2CCCN(Cc3cc4ccccc4s3)C2)nn1)N1CCCC1 (stereo not given),-4.62%,–
CC(C)[C@@H](OCc1ccccc1)[C@H](C)/C=N\OC[C@@H](C)[C@H](OCc1ccccc1)C(C)C,-2.4%,–
C#CCC(C(=O)OC)(C(=O)OC)C(C[N+](=O)[O-])c1ccccc1 (stereo not given),-5.05%,–
COc1ccc2c(c1)NC(=O)C2CC(=O)N1CCOc2c(cc(-c3cnc4ccccc4c3)cc2OC)C1 (stereo not given),-6.72%,–
CN1[C@H]2CC(OC(=O)[C@@H](CO)c3ccccc3)C[C@H]1[C@H]1O[C@H]12 (stereo not given in full),-4%,–
CN(C)c1ccc(/C=C/c2sc3ccccc3[n+]2CCCCBr)cc1,-6.95%,–
CCCN(CC)[C@@H](CC)C(=O)Nc1c(C)cccc1C,-4.31%,–
CCOC(=O)[C@]1(C(/C=C/c2ccco2)NC(=O)OC)CCCC1=O (stereo not given in full),-4.35%,–
CC[C@H](C)[C@H](NC(=O)[C@@H](N)CCC(=O)O)C(=O)N[C@@H](CC(C)C)C(=O)N[C@@H](CC(=O)O)C(=O)N[C@H](C(=O)N1CCC[C@H]1C(=O)N[C@@H](CO)C(=O)N[C@H](C(=O)O)[C@@H](C)O)C(C)C,-2.27%,–
CC1O[C@@H](Oc2c(-c3ccc(O)c(O)c3)oc3cc(O)cc(O)c3c2=O)C(O)C(O)C1O (stereo not given in full),-2.63%,–
COc1ccccc1-c1ccc(C(=O)N(C)C(C)c2ccon2)c(N2CCN(c3ccccc3F)CC2)n1 (stereo not given),-4.71%,–
N#Cc1cccc(-c2ccc3ncnc(NCc4cccs4)c3c2)c1,-10.9%,–
CN(C)c1ccc(/C=C/c2sc3ccccc3[n+]2C)cc1,-8.55%,–
O=C(c1cccc(Cn2cccn2)c1)N1CCOc2c(cc(-c3csc4ccccc34)cc2OC2CCOC2)C1 (stereo not given),-1.78%,–
COc1ccccc1-c1ccnc(-n2ncc(C(=O)NCCCN3CCOCC3)c2C)n1,-5.22%,–
Cc1ccc(-c2ccc(C(=O)N3CCc4nnc(CNC(=O)c5ccccc5)n4CC3)cc2)cc1,-3.28%,–
CC(C)(C)c1ccc(C(=O)C[N+]2(C)CCCc3ccccc32)cc1 (stereo not given),-4.17%,–
CO[C@@H]1COC(=O)C/C=C\[C@H](C)[C@@H](NS(=O)(=O)c2ccc(C)cc2)COC(=O)C/C=C\[C@@H]1C,-3.94% and -2.29%,–
C[C@@H]1O[C@@H](OC[C@H]2O[C@@H](Oc3cc(O)c4c(c3)O[C@H](c3ccc(O)c(O)c3)CC4=O)[C@H](O)[C@@H](O)[C@@H]2O)[C@H](O)[C@H](O)[C@H]1O,-3.44%,–
CCS(=O)(=O)Nc1cc(C(=O)N2C[C@@H](C)O[C@@H](C)C2)c2c(c1)nc(-c1ccccc1)n2C,-5.69%,–
COc1ccc2c(c1)CCc1cnc(-n3ncc(C(=O)NCc4cccnc4)c3C3CC3)nc1-2,-2.79%,–
CCC1(C2CCN(C(=O)c3cccc(F)c3F)CC2)NC(=O)N(CCc2scnc2C)C1=O (stereo not given),-1.9%,–
C=C(C)C1CC=C(CO)CC1 (stereo not given),-1.71%,–

SMILES,activation,Potency
COCCN1CCN(C(=O)c2sc3ncnc(NCC4CCCO4)c3c2C)CC1 (stereo not given),-1.15%,–
CCC1(C2CCN(Cc3cccnc3)CC2)NC(=O)N(CC2COc3ccccc3O2)C1=O (stereo not given),-3.69%,–
CCOC(=O)N1CCC(N2CCOc3ccc(CN4CCC(O)(c5cccnc5)CC4)cc3C2)CC1,-2.68%,–
N#C/C(=C\c1ccc(O)c(O)c1)C(N)=O,-0.645% and -1.72%,–
O=C(C[n+]1ccncc1)c1ccc2c(c1)CCCC2,-0.663%,–
CC(=O)Nc1cc(C(=O)N2CCc3c(Cl)cccc3C2)cc2ncn(CCc3ccccn3)c12,-1.89%,–
CC(=O)c1ccc(F)c(-c2cc(C)cc3c2OC(CNC(=O)Cc2c[nH]c4ccccc24)C3)c1 (stereo not given),0.07%,–
Cn1c(=O)c(CCc2ccccc2)nc2cnc(Nc3ccccc3)nc21,-3.93%,–
Cc1ccc(-c2ccnc(-n3ncc(C(=O)N(C)Cc4cccc5ncccc45)c3C3CC3)n2)o1,-4.64%,–
COc1ccc(CN2CCC3(CCC(CNC(=O)c4ccco4)O3)CC2)cc1OC (stereo not given),0.172%,–
COC(=O)[C@@H]1CC[C@H](C)[C@@H](c2ccc(C)cc2)N1C(=O)c1ccc(/C=N\O[C@@H](C)c2cn([C@H](CO)Cc3ccccc3)nn2)cc1,-4.74% and -2.82%,–
O=C(NCCN1CCOCC1)c1cnn(-c2nccc(-c3cccs3)n2)c1C1CC1,-4.37%,–
COC(=O)[C@@H]1C[C@H](NC(=O)c2ccccc2C(F)(F)F)CN1Cc1cccc(O)c1,-4.69%,–
COc1cc(C)c(CN2CCc3nnc(C(C)NC(=O)c4cccnc4)n3CC2)cc1C (stereo not given),-0.402%,–
C=C1C(=CC=C2CCC[C@]3(C)[C@@H]([C@H](C)C=C[C@H](C)C(C)C)CC[C@@H]23)C[C@@H](O)C[C@@H]1O,-0.319%,–
COc1cc(=O)n2c(c1C(=O)NCc1ccco1)CCN(Cc1ccccc1)CC2,-4.45%,–
CCOC(=O)N/N=C1/C[C@@H](O)[C@@H](O)[C@@H]2[C@@H]3C(=O)N(CC)C(=O)[C@H]3CC[C@H]12,-5.32%,–
C=CCOC(=O)C(C(C)=O)C(NC(=O)OC)c1ccccc1 (stereo not given),-3.7%,–
C[C@@H](c1ccccc1)N1C(=O)[C@H]2[C@H]3[C@H](O)[C@H](O)C/C(=N/OC[C@@H](O)COCc4ccco4)[C@@H]3CC[C@@H]2C1=O,-4.31%,–
N#C/C(=C\c1ccc(O)c(O)c1)C(=O)NCc1ccccc1,7.31% and 13.4% and 3.72%,25.1 µM (active)
COc1cccc(CN2CCC3(CC2)c2ccccc2[C@@H](NC(=O)c2ccccc2OC)[C@@H]3O)c1,-2.93%,–
Cc1ccc(C(=O)Nc2cccc(-c3nc(CNC(=O)c4ccccc4-n4cccn4)c(C)o3)c2)s1,-4.42%,–
COc1ccc(/C=C/NC(=O)Cc2ccc(OC)c(OC)c2)cc1,0.885% and -3.87%,–

SMILES,activation,Potency
COC(=O)C1CCCCN1Cc1ccc2c(c1)CN(Cc1cc(OC)c3c(c1)OCO3)CCO2 (stereo not given),0.195%,–
COCC1CCCN(Cc2ccc3c(c2)CN(C(=O)c2ccnn2C)CCO3)C1 (stereo not given),-2.07%,–
CCCNC(=O)OC[C@@H]1O[C@H](c2ccccc2)C=C[C@@H]1Oc1ccc(OC)cc1,-2.78%,–
CCCCc1nn(-c2ccccc2C(F)(F)F)c(=O)n1Cc1ccc(-c2ccccc2S(=O)(=O)NC(=O)c2sccc2C)cc1,-2.91%,–
Cc1ccc(Cn2cnc3c(cnn3C(C)(C)C)c2=O)c(F)c1,-6.82%,–
O=C(CCN1Cc2ccccc2OC(c2ccccc2)C1)N[C@@H]1CS(=O)(=O)C[C@H]1O (stereo not given in full),-4.81%,–
O=C(c1cccc(F)c1)N1CCC2(CCCN(Cc3ccncc3)C2)CC1,-4.07%,–
COc1ccc(/C=C/NC(=O)c2ccc(OC)cc2)cc1,-1.95%,–
COc1ccccc1C1CN(CCNC(=O)C2=CCCC2)Cc2ccccc2O1 (stereo not given),-2%,–
NNc1nnc(Cc2ccncc2)c2ccccc12,-5.05%,–
C[C@H]1C[C@H]2[C@@H]3CCC4=CC(=O)C=C[C@]4(C)[C@@H]3C(=O)C[C@]2(C)[C@@]1(O)C(=O)CO,-3.39%,–
CN1CCc2nc(-c3ccccc3)c(-c3ccccc3)cc2C1,-5.76%,–
O=C1OC(C(O)CO)C(O)=C1O (stereo not given),-2.25%,–
O=C1CCN(Cc2ccc(-c3ccccc3)cc2)CCN1Cc1ccccn1,2.1%,–
O=C(NCC1Cc2cc(F)cc(-c3cnccn3)c2O1)C1COc2ccccc2O1 (stereo not given),-2.7%,–
O=C(NCC1(N2CCCCC2)CCCCC1)c1cccc(S(=O)(=O)Nc2ccccc2Cl)c1,-4.77%,–
Cc1oc(-c2cccc(NC(=O)c3ccccc3)c2)nc1CNC(=O)c1cnc2ccccn2c1=O,-3.8%,–
c1ccc(CN2CCN(Cc3ccc4c(c3)CN(Cc3c[nH]c5ccccc35)CCO4)CC2)nc1,-3.67%,–
C[C@]12CC[C@@H]3C(=CCc4cc(O)ccc43)[C@@H]1CCC2=O,2.61%,–
COC(=O)C1=C(C)N(Cc2ccccc2)C2=C3C(=O)N(c4ccccc4)C(=O)C3[C@@](O)(C(=O)OC)C(=O)N2C1c1ccccc1 (stereo not given in full),-1.87% and -3.39%,–
